# This is a sample that favours compounds with a hit; in the whole collection about 6.3% have one here.
# MK inhibit: S. pneumoniae MK inhibitors, primary screen, biochemical, PK/LDH-coupled NADH absorbance; mevalonate kinase [Streptococcus pneumoniae D39]; purified MK, PK/LDH-coupled NADH absorbance 340 nm; inhibition, % at 10 µM; 65,000 compounds, 0.48% hits; AID 555, 2006;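 active = ranked among the strongest by inhibition in the single 10 µM screen, a fixed top-ranked set picked for dose follow-up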
# PMK inhibit: S. pneumoniae PMK inhibitors, primary screen, biochemical, mevalonate pathway, pilot trial included; purified PMK, PK/LDH-coupled NADH absorbance 340 nm; inhibition, % at 10 µM; 65,000 compounds, 0.49% hits; AID 539, 2006;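 active = top-ranked compounds by inhibition in the single 10 µM screen, taking a fixed number of the strongest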;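 also: 0% = full reaction with DMSO carrier and 100% = background rate without enzyme reaction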
# NADH enzymes: inhibitors of PK/LDH coupling enzymes, profiling panel, artefact control, biochemical, MLSMR library. coupled PK/LDH NADH assays, four targets. AID 774, 2007. IC50, µM (doses to about 10 µM), inactives show top-dose inhibition. 65,000 compounds, 0.02% hits;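 active = single-dose screening hits from any of four coupled enzyme assays that gave an IC50 when retested across doses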;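 also: the DPM-DC format reads NADH fluorescence rather than 340 nm absorbance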
# DPM-DC inhibit: S. pneumoniae DPM-DC inhibitors, primary screen, biochemical, PK/LDH-coupled NADH fluorescence | diphosphomevalonate decarboxylase (Streptococcus pneumoniae D39) | 65,000 compounds, 0.49% hits | calls only at 10 µM | purified DPM-DC;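 active = the 320 compounds with the highest percent inhibition in the single-dose primary screen, excluding strongly autofluorescent ones, cut at about 32% in these data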;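 also: kinetic rate of NADH fluorescence loss reporting ADP formed by the decarboxylase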
# Abs 340nm: compound light absorbance at 340 nm, profiling panel, artefact control, biochemical, MLSMR library, data from PS, PMK, MK assays. fold change at 10 µM. 65,000 tested, under 10 active. compound absorbance at 340 nm, fold over control. AID 708, 2007;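 active = at 10 µM dose, initial 340 nm absorbance at least 2 fold that of control wells; inactive = change under 2 fold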;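 also: initial absorbance extrapolated from kinetic A340 decline of NADH oxidation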
# Autofluor 339: intrinsic fluorescence of library compounds, ex339/em460 – biochemical, MLSMR library, data from DPM-DC assay, artefact control, profiling panel. compound autofluorescence, ex339/em460 nm, NADH buffer; active compounds read high; 1 = no-compound wells, NADH background. fluorescence fold increase at 10 µM. 65,000 compounds, 5.5% hits;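 active = at 10 µM, mean starting fluorescence two-fold or more over control wells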;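 also: signal is the first read of a kinetic run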
# Active calls of the source: *; i = inactive; . = not tested or not shown; + = active, no number.
SMILES,MK inhibit,PMK inhibit,NADH enzymes,DPM-DC inhibit,Abs 340nm,Autofluor 339
O=C(Nc1ccc(Cl)cc1)Nc1ccccc1C(=O)NCc1ccco1,4,2,7%,i,1.1,2.1*
CCCCn1c(=NC(=O)c2ccc3c(c2)OCO3)c(C#N)cc2c(=O)n3cccc(C)c3nc21,4,5,11%,i,1.1,2.3*
Cc1cccc(OCc2nnc(SCc3cc(=O)n4cc(Br)ccc4n3)o2)c1,6,8,8%,i,1.1,1.4
CCc1ccc(OCC(=O)Nc2ccc(-c3nc4ccccc4o3)c(O)c2)cc1,11,7,9%,.,1.1,2.2*
c1nc(NCCN2CCOCC2)c2sc3nc(N4CCOCC4)c4c(c3c2n1)CCC4,10,0,5%,.,1.2,2.3*
CN(C1CCCCC1)S(=O)(=O)c1ccccc1,6,5,5%,i,1,1.1
COc1cc(NC(=O)c2cc3ccccc3o2)c(OC)cc1Br,0,5,10%,i,1.1,1.8
CC(=O)Nc1nc2ccccc2n1CCN1CCOCC1,9,7,9%,i,1,1.1
CNC(=O)c1cc2cc(OC)ccc2oc1=N,0,0,4%,i,1.1,2.5*
CCOc1ccc(CN2CCN(S(=O)(=O)c3ccc(NC(C)=O)cc3)CC2)cc1OC,63*,12,25%,i,1,1.1
Cc1nn(-c2ccccc2)c2c1C(O)n1c(nc3ccccc31)S2 (configuration not stated),+,10,6%,i,1,1
O=C(c1cccc(C(=O)N2CCN(c3ccccc3F)CC2)n1)N1CCN(c2ccccc2F)CC1,7,14,7%,i,1,1.1
COc1ccc(CC(=O)Nc2cccc(-c3nnc(-c4ccco4)o3)c2)cc1,0,8,3%,i,1,1.1
COc1cccc(NC(=O)c2oc3ccccc3c2NC(=O)c2ccc3c(c2)OCO3)c1,0,3,1%,i,1.1,2.6*
CCNc1nc(NC(C)C)nc(Nn2cnnc2)n1,0,3,1%,i,1,1.1
CCOC(=O)C1CCN(S(=O)(=O)c2c(C)n[nH]c2C)CC1,11,10,7%,i,0.99,1
COc1cc(OC)cc(-c2nc(-c3ccccc3)no2)c1,10,4,6%,i,1,1.2
CCOC(=O)C1CCN(C(=O)c2cn(CCOC)c(=O)c3c2c2ccccc2n3C)CC1,4,9,7%,.,1.1,4.9*
Cc1cccn2c(=O)c3cc(C(=O)N4CCN(C(=O)c5ccco5)CC4)n(C)c3nc12,0,7,4%,.,1.1,5*
CCOC(=O)N1CCC(NC(=O)c2ccc(CS(=O)(=O)c3ccccc3C)o2)CC1,3,10,6%,i,1,0.97
CCCCc1cc(=O)oc2cc(OCC(=O)N(CC)CC)c(Cl)cc12,8,16,5%,i,1,1.5
Cc1cccn2c(=O)c3cc(C#N)c(=NC(=O)c4ccc5c(c4)OCO5)n(CC(C)C)c3nc12,11,11,19%,+,1,2.5*
COC(=O)C1=CN(C)C=C(C(=O)OC)C1c1ccccc1Cl,11,5,8%,.,1.1,3.9*
C=CCn1cnc2c(NCc3ccccc3)ncnc21,+,0,6%,i,0.98,1
CC(=O)c1cccc(S(=O)(=O)NCC(c2ccco2)N2CCCCC2)c1 (configuration not stated),0,9,3%,i,0.99,1
SMILES,MK inhibit,PMK inhibit,NADH enzymes,DPM-DC inhibit,Abs 340nm,Autofluor 339
Cc1cccc2cc(C#N)c(NCCNC(=O)NC3CCCCC3)nc12,6,12,6%,i,1,2.1*
O=C(Cc1cccs1)NCCn1ccc2ccccc21,4,5,5%,i,1,1.1
COCCn1cnnc1SCC(=O)Nc1ccccc1C(=O)Nc1ccc2c(c1)OCO2,1,15,6%,i,1,1.1
COc1ccc(-c2oc3ncnc(NCCCN4CCOCC4)c3c2-c2ccc(OC)cc2)cc1,17,16,17%,.,1.1,3.8*
COc1ccc(CCn2c(N)c(S(=O)(=O)c3cccs3)c3nc4ccccc4nc32)cc1OC,3,11,21%,+,1.1,1.5
CCOC(=O)c1c(-c2ccc(C)s2)csc1NC(=O)c1ccco1,0,4,4%,i,1.1,3.5*
Cc1nnc(NC(=O)C2CCCN(c3ncccn3)C2)s1 (configuration not stated),9,13,7%,i,0.99,1.4
Cc1cc(C(=O)COc2ccc3ccc(=O)oc3c2)c(C)n1Cc1cccs1,0,12,13%,i,1.1,2.6*
CCOC(=O)c1cccc(NC(=O)c2cnccn2)c1,10,10,7%,i,1,1
CCS(=O)(=O)c1ccc2oc(Nc3ccccc3C)nc2c1,1,7,3%,i,1,1.1
COc1ccc(C2C(C(=O)NCCN3CCOCC3)c3ccccc3C(=O)N2C2CCCCC2)cc1 (configuration not stated),0,0,0%,i,0.99,1
CCOc1ccc2cc(C#N)c(SCC(=O)N3CCC(C)CC3)nc2c1,12,9,6%,i,1,2.5*
O=C(c1c[nH]c2ccc(S(=O)(=O)N3CCC4(CC3)OCCO4)cc2c1=O)N1CCOCC1,0,18,9%,.,1.1,2.1*
CCOc1ccc(S(=O)(=O)NCc2ccc(F)cc2)c2cccnc12,1,0,10%,i,1.1,3.5*
O=c1[nH]c(=O)n(Cc2ccccc2)c2nc(-c3ccco3)cc(C(F)(F)F)c12,1,9,5%,.,1.1,4.9*
CCCCOC(=O)Nc1ccccc1C(N)=O,5,8,4%,i,1,1.1
Cn1c(C(=O)Nc2ccc3c(c2)OCO3)cc2c(=O)n(C)c3ccccc3c21,10,7,4%,.,1,2.3*
COC(=O)c1cc(-c2c(C)oc3cc(O)ccc3c2=O)c(C)o1,16,19,7%,.,1,2.4*
Cc1cc(C)n2nc(SCc3cc(=O)n4c(C)cccc4n3)nc2n1,0,28*,9%,i,1.1,1.1

# Compound activity (PubChem)
